Data: PubChem BioAssay (EPA / NIEHS)
Activity calls are given as the source filed them. The calls were made as follows: active = hit-call score of the fitted dose curve at least 0.9, where 1 is the maximum; inactive = score below 0.9.

The molecules below were run on Interleukin-1 alpha (IL1a), IL1A (gene 3552) (assay: BSK_BE3C_IL1a: BioMAP Diversity Plus: BE3C Assay for Interleukin-1 alpha (IL1a) Biomarker Activity (AID 2283016)). Conditions: primary human bronchial epithelial cells; actives raise or lower the signal.
Method: BSK_BE3C is a cell-based, multiplexed-readout assay that uses bronchial epithelial cell, a human lung primary cell, with measurements taken at 24 hours after chemical dosing in a 96-well plate.BSK_BE3C_IL1a is an assay component measured in the BSK_BE3C assay. It measures IL-1a antibody related to regulation of gene expression using ELISA technology.Data from the assay component BSK_BE3C_IL1a was analyzed into 1 assay endpoint. This assay endpoint, BSK_BE3C_IL1a, was analyzed with bidirectional fitting relative to DMSO as the negative control and baseline of activity. Using a type of binding reporter, gain or loss-of-signal activity can be used to understand changes in the signaling as they relate to the gene IL1A. Furthermore, this assay endpoint can be referred to as a primary readout, because this assay has produced multiple assay endpoints where this one serves a signaling function. To generalize the intended target to other relatable targets, this assay endpoint is annotated to the cytokine intended target family, where the subfamily is interleukins.
The levels of cell surface (or secreted, indicated by the prefix "s") biomarker endpoints were measured by ELISA. Overt cytotoxicity to cells in confluent adherent cultures (all systems other than the BT system) was assessed by measuring total protein levels using sulforhodamine B (SRB) staining in parallel cultures at the time of biomarker measurements, indicated as SRB endpoints. For proliferation assays for adherent cell types, individual cell types are cultured at sub-confluence and relative cell numbers quantified by SRB staining at time points optimized for each system (48 h: 3C and CASM3C systems; 72 h: BT and HDF3CGF systems; 96 h: SAg system). SRB was performed by staining cells with 0.1% SRB after fixation with 10% TCA and reading wells at 560 nm.Viability and proliferation of PBMC (T cells) was quantified by Alamar Blue reduction for the SAg and BT systems. For PBMC viability (referred to as PBMC Cytotoxicity within the assay endpoint names), cells were plated (75,000/well in a 96-well plate) and then chemical samples added for 1 h before addition of activators, SEB and TSST-1 (20 ng/mL final concentration each). Cells were incubated for 90 h. Then, Alamar Blue (20 uL/well) (Invitrogen, Cat DAL1100) was added for 6 h, and the plates were read with a fluorescence microplate reader at 546/580 nm (excitation/emission). For PBMC proliferation, cells were plated and activated as above but incubated for only 16 h prior to addition of Alamar Blue. Plates were read after 6 h.

| SMILES | AC50 | outcome |
| --- | --- | --- |
| O=C(CCCCCCCCc1cccnc1)N1CCC(C=C(c2ccccc2)c2ccccc2)CC1 | 27.3 µM (active) |  |
| CC[C@H](C)C(=O)O[C@H]1C[C@@H](C)C=C2C=C[C@H](C)[C@H](CC[C@@H]3C[C@@H](O)CC(=O)O3)[C@H]21 | 33.6 µM (active) |  |
| COc1ccc(-n2nc(C(F)F)cc2-c2ccc(S(C)=O)cc2)cc1 (stereo not given) |  | inactive |
| Clc1nc(Cl)c(Cl)c(Cl)c1Cl | 29.2 µM (active) |  |
| CC(O)CN(CCN(CC(C)O)CC(C)O)CC(C)O (stereo not given) |  | inactive |
| NC(=O)NO |  | inactive |
| CCCCCCc1ccc(O)cc1O | 33 µM (active) |  |
| CC(C)c1cccc(C(C)C)c1N1C(=O)c2ccc(O)cc2C1=O | 20 µM (active) |  |
| O=C1CCCCCN1 |  | inactive |
| CCCCCCCCCCCCCCCO |  | inactive |
| O=c1[nH]c2ccc(S(=O)CCN3CCC(Cc4ccc(F)cc4)CC3)cc2o1 (stereo not given) |  | inactive |
| O=C(O)CC(O)C(=O)O (stereo not given) |  | inactive |
| Cc1ccc(N)cc1O |  | inactive |
| O=C(O)c1cccc(N(Cc2cccnc2)c2ccc(OC(F)F)c(OC(F)F)c2)c1 |  | inactive |
| CC/C(=C\C(=N/O)C(N)=O)C(C)[N+](=O)[O-] (stereo not given) |  | inactive |
| Nc1nc2ncc(CNc3ccc(C(=O)N[C@@H](CCC(=O)O)C(=O)O)cc3)nc2c(=O)[nH]1 |  | inactive |
| CCOC(=O)COc1ccc2c(c1)CC(NCC(O)c1cccc(Cl)c1)CC2 (stereo not given) |  | inactive |
| O=C(NS(=O)(=O)/C=C/c1ccccc1)c1ccc(F)cc1Cl |  | inactive |
| COCCOc1cc2cc(C(=O)NC3CCN(C(C)C)CC3)n(CC(=O)Nc3ccc(Cl)cn3)c2cn1 |  | inactive |
| O=C1OC(=O)C2C3C=CC(C3)C12 (stereo not given) |  | inactive |

| SMILES | AC50 | outcome |
| --- | --- | --- |
| C=CCCCCCCCCC(=O)O |  | inactive |
| CC(C)=CCCC(C)CCO (stereo not given) |  | inactive |
| COc1ccc(/C=C/S(=O)(=O)NC(=O)c2ccc(C)cc2Cl)cc1 |  | inactive |
| CCCC(=O)OCC |  | inactive |
| CC(C)CCCCCCCOC(=O)CCCCC(=O)OCCCCCCCC(C)C |  | inactive |
| CC(C)CC(C)(O)C#CC(C)(O)CC(C)C (stereo not given) |  | inactive |
| CC(C)=CCCC(C)=CC=O |  | inactive |
| O=c1n(CC2CO2)c(=O)n(CC2CO2)c(=O)n1CC1CO1 (stereo not given) |  | inactive |
| COC(=O)c1ccccc1O |  | inactive |
| Cc1ccc(S(=O)(=O)O)cc1C |  | inactive |
| CCOC(=O)c1ccc(C2CCC(NC[C@H](O)COc3ccc(O)c(NS(C)(=O)=O)c3)CC2)cc1 (stereo not given in full) |  | inactive |
| Cc1[nH]cnc1C[C@H]1CCc2c(C)c3ccccc3n2C1=O |  | inactive |
| Nc1cccc(N)c1 |  | inactive |
| Fc1ccccc1[C@@H](F)COC1CCC(Nc2ncnc3[nH]ncc23)CC1 (stereo not given in full) |  | inactive |
| CCc1cc(SCc2sc(-c3ccc(C(F)(F)F)cc3)nc2CN2CCN(c3ccc(OC)cc3)CC2)ccc1OCC(=O)O | 7 µM (active) |  |
| Cc1ccc(C)c(O)c1 |  | inactive |
| O=C(O)c1cccc(Oc2ccccc2)c1 |  | inactive |
| C1=CCCC=CCCC=CCC1 |  | inactive |
| CCOC(=O)CC(CC(=O)OCC)(OC(C)=O)C(=O)OCC |  | inactive |
| COc1ccc2sc(C(=O)Nc3nnn[nH]3)c(OC(C)C)c2c1 | 12.2 µM (active) |  |
